The record followed here is PubChem BioAssay (EPA / NIEHS).

Usually AC50 stands for the concentration at which the activity in the assay is half-maximal.

“And” between values parts separate entries of the source, which are not always exact repeats. Equal entries are not always repeated. Records with an inconclusive call do not appear. More than one record can exist for a structure, and the calls need not agree. The source made the active and inactive calls. Rule for the calls, unless noted: active = hit-call score of the fitted dose curve at least 0.9, where 1 is the maximum; inactive = score below 0.9.

Assay [1] has as its target Hepatocyte nuclear factor 4-alpha (Homo sapiens) (UniProt P41235). Description: ATG_HNF4a_TRANS: Attagene TRANS-FACTORIAL HepG2 Assay for human Hepatocyte Nuclear Factor 4 alpha (HNF4a) (AID 2282982; active = hit-call score of the fitted dose curve at least 0.9, where 1 is the maximum). The note with it: HepG2 HNF4a transactivation reporter, mRNA readout. A digest of the protocol:
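Multiplexed reporter assay: transfected HepG2, 24 h exposure, total RNA → oligo(dT) RT → PCR → 6-FAM extension → HpaI digest → CE fluorescence. DMSO = negative control.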

The nature of assay [2]: ATG_M_06_TRANS: Attagene TRANS-FACTORIAL HepG2 Assay for M06 Transcription Factor (Internal Marker) (AID 2282983; active = hit-call score of the fitted dose curve at least 0.9, where 1 is the maximum). The conditions noted are these: HepG2 Attagene TRANS M06 internal marker reporter. The method, boiled down:
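mRNA levels of a reporter transcript, quantified as FAM fluorescence on capillary electrophoresis, served as readout. HepG2 cells expressing exogenous GAL4-chimera reporter constructs were exposed for 24 h. Gain of signal over DMSO was evaluated.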

A short description of assay [3]: ATG_M_32_TRANS: Attagene TRANS-FACTORIAL HepG2 Assay for M32 Transcription Factor (Internal Marker) (AID 2282984; active = hit-call score of the fitted dose curve at least 0.9, where 1 is the maximum;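 note: transcript level of a background control reporter unit measured by RT-PCR and capillary electrophoresis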). The conditions noted are these: HepG2 Attagene TRANS M32 internal marker reporter. A digest of the protocol: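 Cell-based TRANS-format assay in HepG2: exogenous chimeric GAL4 reporter units transiently expressed, compounds applied 24 h. Reporter mRNA detected by RT-PCR plus capillary electrophoresis; this readout is an internal background marker.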

Assay [4] addresses Transcriptional activator Myb (Homo sapiens) (UniProt P10242). Nature of the assay: ATG_Myb_CIS: Attagene CIS-FACTORIAL HepG2 Assay for human Myeloblastosis (Myb) Proto-Oncogene Transcription Factor (AID 2282986). The conditions noted are these: HepG2 Attagene CIS-FACTORIAL Myb reporter transcription; actives raise or lower the signal. A digest of the protocol:
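HepG2 cells were transiently transfected with cis-regulated multiple reporter transcription units reflecting endogenous Myb activity, then exposed to compound for 24 hours. Reporter mRNA was measured by RT-PCR with capillary electrophoresis; bidirectional fitting versus DMSO baseline.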

Assay [5] concerns the target Nuclear respiratory factor 1 (Homo sapiens) (UniProt Q16656). Nature of the assay: ATG_NRF1_CIS: Attagene CIS-FACTORIAL HepG2 Assay for human Nuclear Respiratory Factor 1 (NRF1) Orphan Gene (AID 2282987). The conditions noted are these: HepG2 NRF1 cis-element reporter, Attagene multiplex; actives raise or lower the signal. The method, boiled down:
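HepG2 cells transiently transfected with multiple reporter transcription units under cis-regulatory promoter control, so endogenous transcription-factor activity is read. After 24 h compound exposure, reporter mRNA quantified by RT-PCR, fluorescent labelling, HpaI digestion and capillary electrophoresis; bidirectional fitting versus DMSO.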

Assay [6] can be described thus: ATG_NFI_CIS: Attagene CIS-FACTORIAL HepG2 Assay for human Nuclear Factor I (NFI) (AID 2282989). The conditions noted are these: HepG2 cis-regulatory reporter, NFI response element transcription; actives raise or lower the signal. The method, boiled down: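 Endogenous TF activity in HepG2 cells transiently transfected with cis-element-driven multiplexed reporter units, read 24 h after dosing. Reporter mRNA quantified by RT-PCR, 6-FAM labelling, HpaI digestion and capillary electrophoresis; bidirectional fit versus DMSO.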

Assay [7] has as its target Myc proto-oncogene protein (Homo sapiens) (UniProt P01106). Nature of the assay: ATG_Myc_CIS: Attagene CIS-FACTORIAL HepG2 Assay for human Myelocytomatosis (Myc) Proto-Oncogene Transcription Factor (AID 2282990). The conditions noted are these: HepG2, Attagene cis-reporter transcription factor activity; actives raise or lower the signal. A digest of the protocol:
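After 24 h chemical treatment of HepG2 cells carrying multiplexed cis-regulated reporter constructs, reporter transcripts quantified by RT-PCR and capillary electrophoresis of fluorescent fragments. Gain or loss fitted against DMSO baseline.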

Assay [8] is described as follows: ATG_NF_kB_CIS: Attagene CIS-FACTORIAL HepG2 Assay for human Nuclear Factor Kappa B (NF-kB) (AID 2282991). The note with it: HepG2 Attagene cis-factorial NF-kB reporter mRNA; actives raise or lower the signal. A digest of the protocol: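 HepG2 cells transiently transfected with multiplexed cis-element reporter units measuring endogenous transcription factor activity; reporter mRNA read 24 h after dosing by RT-PCR, fluorescent labelling, HpaI digestion and capillary electrophoresis. Bidirectional fit against DMSO baseline.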

Assay [9] is described as follows: ATG_NRF2_ARE_CIS: Attagene CIS-FACTORIAL HepG2 Assay for human Nuclear Factor Erythroid 2 Related Factor 2 (NFR2) response to Antioxidant Response Elements (ARE) (AID 2282992). The conditions noted are these: HepG2 Attagene ARE/NRF2 reporter, transcription factor activity; actives raise or lower the signal. The method, boiled down: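 Endogenous transcription factor activity read out as reporter transcript levels (RT-PCR plus capillary electrophoresis, fluorescence) in transiently transfected HepG2 cells. Measured at 24 h after dosing; gain or loss of signal fitted versus DMSO.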

Assay [10] in a line: ATG_Oct_MLP_CIS: Attagene CIS-FACTORIAL HepG2 Assay for human Octamer-Binding Transcription Factor (Oct) (AID 2282993). The note with it: HepG2 Attagene cis-factorial Oct reporter, mRNA; actives raise or lower the signal. A digest of the protocol:
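HepG2 cells transiently transfected with cis-element-driven reporter transcription units (endogenous TF activity); 24 h compound exposure. Reporter mRNA quantified by RT-PCR, 6-FAM labelling, HpaI digestion and capillary electrophoresis; bidirectional fit versus DMSO baseline.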

For assay [11], the target named is Cellular tumor antigen p53 (Homo sapiens) (UniProt P04637). Nature of the assay: ATG_p53_CIS: Attagene CIS-FACTORIAL HepG2 Assay for human p53 Transcription Factor (AID 2282994). The note with it: HepG2 p53 cis-element reporter, Attagene mRNA; actives raise or lower the signal. A digest of the protocol: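 Endogenous p53 activity read in transiently transfected HepG2 from a cis-element-driven reporter transcript after 24 h exposure. RNA reverse-transcribed, PCR-amplified, fluorescently labelled and sized by capillary electrophoresis; gain or loss fitted against DMSO baseline.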

Assay [12] can be described thus: BSK_3C_TissueFactor: BioMAP Diversity Plus: 3C Assay for Tissue Factor Biomarker Activity (AID 2282997). The conditions noted are these: BioMAP 3C HUVEC, tissue factor biomarker readout; actives raise or lower the signal. The method, boiled down:
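Tissue Factor measured by ELISA, 24 h after treatment of primary HUVEC in the BioMAP 3C setting.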

Assay [13] can be described thus: BSK_3C_uPAR: BioMAP Diversity Plus: 3C Assay for Urokinase-type plasminogen activator receptor (uPAR) Biomarker Activity (AID 2282998). The note with it: BioMAP 3C HUVEC, uPAR biomarker ELISA; actives raise or lower the signal. The method, boiled down: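 Primary human umbilical vein endothelial cells, 3C system; surface uPAR measured by ELISA 24 h after dosing. Cytotoxicity via SRB total protein in parallel cultures; bidirectional fit against DMSO.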
In general terms: An ELISA detects its analyte on a solid surface through an enzyme-linked reagent.

Assay [14] in a line: BSK_3C_VCAM1: BioMAP Diversity Plus: 3C Assay for Vascular cell adhesion molecule 1 (VCAM1) Biomarker Activity (AID 2282999). The conditions noted are these: BioMAP 3C HUVEC, VCAM1 ELISA, cytokine-stimulated; actives raise or lower the signal. A digest of the protocol:
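Activity fitted in both directions relative to DMSO, with ELISA measurement of the surface marker on primary HUVEC (3C) at 24 h post-treatment; parallel SRB staining (0.1% SRB, TCA-fixed, 560 nm) flagged overt cytotoxicity.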

Assay [15] in a line: BSK_4H_Eotaxin3: BioMAP Diversity Plus: 4H Assay for Eotaxin 3 Biomarker Activity (AID 2283000).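 For outcome: CCL26 protein level quantified by ELISA in parallel with SRB cytotoxicity check.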 The note with it: primary human endothelial cells (HUVEC); actives raise or lower the signal. A digest of the protocol:
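Eotaxin-3 (CCL26) levels were measured by ELISA in HUVEC primary cultures 24 h post-dosing. Gain or loss of signal was fitted in both directions, with DMSO serving as baseline and negative control.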

For assay [16], the target named is human Peroxisome Proliferator-activated Receptor alpha (PPARa), PPARA (gene 5465) (UniProt Q07869). Description: ATG_PPARa_TRANS: Attagene TRANS-FACTORIAL HepG2 Assay for human Peroxisome Proliferator-activated Receptor alpha (PPARa) (AID 2283001; active = hit-call score of the fitted dose curve at least 0.9, where 1 is the maximum). A digest of the protocol:
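Transfected HepG2 cells treated with test chemical for 24 h. RNA isolated, reverse-transcribed with oligo(dT), PCR-amplified, FAM-labelled and HpaI-digested. Fragments sized by capillary electrophoresis; gain-of-signal fit relative to DMSO.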

The target of assay [17] is human Peroxisome Proliferator-activated Receptor delta (PPARd), PPARD (gene 5467) (UniProt Q03181). Nature of the assay: ATG_PPARd_TRANS: Attagene TRANS-FACTORIAL HepG2 Assay for human Peroxisome Proliferator-activated Receptor delta (PPARd) (AID 2283002; active = hit-call score of the fitted dose curve at least 0.9, where 1 is the maximum). The method, boiled down:
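Read-out is induced reporter mRNA, quantified by RT-PCR with fluorescent labelling and capillary electrophoresis after 24 h dosing. Cells are HepG2 transiently carrying multiple GAL4-UAS reporter units driven by exogenous NR-GAL4 chimeras; DMSO serves as baseline.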

Assay [18] has as its target Nuclear receptor subfamily 4 group A member 2 (Homo sapiens) (UniProt P43354). Description: ATG_NURR1_TRANS: Attagene TRANS-FACTORIAL HepG2 Assay for human Nuclear Receptor Related Protein 1 (NURR1) (AID 2282985; active = hit-call score of the fitted dose curve at least 0.9, where 1 is the maximum). The conditions noted are these: HepG2 Attagene TRANS reporter, mRNA readout. The method, boiled down:
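Measures transcriptional activation by an exogenous NR-Gal4 chimera in transfected HepG2 liver cells. After 24 h, reporter RNA is reverse-transcribed, amplified and resolved by capillary electrophoresis; DMSO defines baseline.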

Nuclear respiratory factor 1 (Homo sapiens), sequence (Q16656 whole entry, looked up): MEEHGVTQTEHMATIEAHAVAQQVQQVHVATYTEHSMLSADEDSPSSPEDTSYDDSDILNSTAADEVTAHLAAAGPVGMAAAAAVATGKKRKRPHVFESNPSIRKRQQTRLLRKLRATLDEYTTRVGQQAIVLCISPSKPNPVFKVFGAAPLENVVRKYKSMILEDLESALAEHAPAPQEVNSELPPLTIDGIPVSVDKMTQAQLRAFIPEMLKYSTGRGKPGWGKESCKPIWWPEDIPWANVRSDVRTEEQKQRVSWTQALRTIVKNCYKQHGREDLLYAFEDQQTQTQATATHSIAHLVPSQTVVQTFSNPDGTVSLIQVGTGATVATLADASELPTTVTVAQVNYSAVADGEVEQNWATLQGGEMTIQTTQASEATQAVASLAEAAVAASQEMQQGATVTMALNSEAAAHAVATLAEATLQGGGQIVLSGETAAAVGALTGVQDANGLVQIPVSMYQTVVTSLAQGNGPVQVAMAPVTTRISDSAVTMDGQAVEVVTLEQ
Myc proto-oncogene protein (Homo sapiens), sequence (P01106 whole entry, looked up, the tested form may be a part): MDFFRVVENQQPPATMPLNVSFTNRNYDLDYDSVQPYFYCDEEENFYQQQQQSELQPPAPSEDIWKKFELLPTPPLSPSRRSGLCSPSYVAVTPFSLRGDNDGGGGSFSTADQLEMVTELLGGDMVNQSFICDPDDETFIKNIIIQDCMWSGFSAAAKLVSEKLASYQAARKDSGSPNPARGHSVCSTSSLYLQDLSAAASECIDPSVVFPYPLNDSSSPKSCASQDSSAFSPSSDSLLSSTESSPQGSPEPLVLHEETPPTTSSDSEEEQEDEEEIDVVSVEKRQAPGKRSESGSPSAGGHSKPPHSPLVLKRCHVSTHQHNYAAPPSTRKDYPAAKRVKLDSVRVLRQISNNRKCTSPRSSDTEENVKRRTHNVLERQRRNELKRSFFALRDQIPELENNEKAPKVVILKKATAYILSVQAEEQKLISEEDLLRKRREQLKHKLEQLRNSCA
Hepatocyte nuclear factor 4-alpha (Homo sapiens), sequence (P41235 whole entry, looked up): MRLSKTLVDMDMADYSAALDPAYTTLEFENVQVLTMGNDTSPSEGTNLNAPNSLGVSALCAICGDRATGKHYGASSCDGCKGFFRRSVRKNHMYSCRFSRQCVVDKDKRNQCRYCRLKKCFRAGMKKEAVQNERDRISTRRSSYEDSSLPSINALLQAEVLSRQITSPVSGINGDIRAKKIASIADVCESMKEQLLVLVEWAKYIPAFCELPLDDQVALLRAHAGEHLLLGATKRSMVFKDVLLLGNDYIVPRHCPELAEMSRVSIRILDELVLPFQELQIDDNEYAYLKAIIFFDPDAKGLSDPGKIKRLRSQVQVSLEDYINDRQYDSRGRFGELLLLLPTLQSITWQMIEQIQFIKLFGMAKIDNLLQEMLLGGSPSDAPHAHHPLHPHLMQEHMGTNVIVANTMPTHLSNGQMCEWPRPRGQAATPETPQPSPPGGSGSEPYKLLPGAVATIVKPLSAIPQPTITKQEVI
Cellular tumor antigen p53 (Homo sapiens), sequence (P04637 whole entry, looked up): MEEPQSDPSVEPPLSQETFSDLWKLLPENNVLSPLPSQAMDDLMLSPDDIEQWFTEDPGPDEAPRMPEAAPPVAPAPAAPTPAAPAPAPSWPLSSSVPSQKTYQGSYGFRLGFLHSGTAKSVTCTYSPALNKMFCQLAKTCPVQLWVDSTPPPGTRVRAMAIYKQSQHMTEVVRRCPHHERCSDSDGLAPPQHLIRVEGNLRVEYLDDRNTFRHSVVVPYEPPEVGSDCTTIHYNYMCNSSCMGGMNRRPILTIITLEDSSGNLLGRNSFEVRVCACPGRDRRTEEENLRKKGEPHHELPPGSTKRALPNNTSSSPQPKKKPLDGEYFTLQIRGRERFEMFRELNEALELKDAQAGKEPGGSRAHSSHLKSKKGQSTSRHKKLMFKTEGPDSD
Transcriptional activator Myb (Homo sapiens), sequence (P10242 whole entry, looked up): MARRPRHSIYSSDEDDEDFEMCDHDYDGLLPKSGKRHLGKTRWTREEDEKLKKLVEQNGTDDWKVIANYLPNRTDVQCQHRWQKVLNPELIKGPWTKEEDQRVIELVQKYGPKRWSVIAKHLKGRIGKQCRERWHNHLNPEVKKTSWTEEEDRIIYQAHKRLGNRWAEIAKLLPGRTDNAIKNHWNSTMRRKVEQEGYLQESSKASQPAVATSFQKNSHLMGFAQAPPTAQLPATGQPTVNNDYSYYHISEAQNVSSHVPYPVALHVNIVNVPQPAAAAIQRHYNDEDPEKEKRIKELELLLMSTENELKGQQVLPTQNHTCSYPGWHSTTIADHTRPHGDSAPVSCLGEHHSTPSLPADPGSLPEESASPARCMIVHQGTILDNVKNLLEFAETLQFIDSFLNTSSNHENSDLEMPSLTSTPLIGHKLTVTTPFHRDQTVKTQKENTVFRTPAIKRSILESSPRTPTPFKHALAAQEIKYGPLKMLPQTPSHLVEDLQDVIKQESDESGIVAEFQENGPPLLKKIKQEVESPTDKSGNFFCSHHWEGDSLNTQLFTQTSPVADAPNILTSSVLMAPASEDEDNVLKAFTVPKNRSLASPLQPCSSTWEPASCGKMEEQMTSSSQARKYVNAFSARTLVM
human Peroxisome Proliferator-activated Receptor delta (PPARd), PPARD (gene 5467), sequence (Q03181 whole entry, looked up, the tested form may be a part): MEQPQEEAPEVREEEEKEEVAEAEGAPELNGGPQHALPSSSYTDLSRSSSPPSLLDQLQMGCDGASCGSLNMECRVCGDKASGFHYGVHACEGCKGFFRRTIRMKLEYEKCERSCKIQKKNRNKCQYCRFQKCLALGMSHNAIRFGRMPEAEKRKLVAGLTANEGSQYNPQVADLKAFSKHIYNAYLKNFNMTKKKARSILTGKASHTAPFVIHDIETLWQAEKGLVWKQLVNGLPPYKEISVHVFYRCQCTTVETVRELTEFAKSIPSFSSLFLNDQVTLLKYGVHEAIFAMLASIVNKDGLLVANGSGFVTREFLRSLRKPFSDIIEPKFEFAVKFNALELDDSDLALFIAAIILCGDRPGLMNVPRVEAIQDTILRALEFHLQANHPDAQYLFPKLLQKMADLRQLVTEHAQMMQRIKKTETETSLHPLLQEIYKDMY
human Peroxisome Proliferator-activated Receptor alpha (PPARa), PPARA (gene 5465), sequence (Q07869 whole entry, looked up, the tested form may be a part): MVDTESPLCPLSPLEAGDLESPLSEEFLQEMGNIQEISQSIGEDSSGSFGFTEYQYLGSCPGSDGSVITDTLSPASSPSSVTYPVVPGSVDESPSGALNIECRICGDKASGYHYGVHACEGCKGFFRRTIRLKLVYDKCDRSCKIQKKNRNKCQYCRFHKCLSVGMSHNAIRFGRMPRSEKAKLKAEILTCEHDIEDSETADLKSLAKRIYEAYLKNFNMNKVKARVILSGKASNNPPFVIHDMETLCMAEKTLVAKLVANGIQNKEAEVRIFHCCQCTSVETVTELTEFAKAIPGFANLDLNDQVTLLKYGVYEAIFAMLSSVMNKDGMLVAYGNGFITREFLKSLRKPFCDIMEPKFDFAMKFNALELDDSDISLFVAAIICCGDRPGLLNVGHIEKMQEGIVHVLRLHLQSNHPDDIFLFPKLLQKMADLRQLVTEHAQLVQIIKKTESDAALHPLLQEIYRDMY
Nuclear receptor subfamily 4 group A member 2 (Homo sapiens), sequence (P43354 whole entry, looked up, the tested form may be a part): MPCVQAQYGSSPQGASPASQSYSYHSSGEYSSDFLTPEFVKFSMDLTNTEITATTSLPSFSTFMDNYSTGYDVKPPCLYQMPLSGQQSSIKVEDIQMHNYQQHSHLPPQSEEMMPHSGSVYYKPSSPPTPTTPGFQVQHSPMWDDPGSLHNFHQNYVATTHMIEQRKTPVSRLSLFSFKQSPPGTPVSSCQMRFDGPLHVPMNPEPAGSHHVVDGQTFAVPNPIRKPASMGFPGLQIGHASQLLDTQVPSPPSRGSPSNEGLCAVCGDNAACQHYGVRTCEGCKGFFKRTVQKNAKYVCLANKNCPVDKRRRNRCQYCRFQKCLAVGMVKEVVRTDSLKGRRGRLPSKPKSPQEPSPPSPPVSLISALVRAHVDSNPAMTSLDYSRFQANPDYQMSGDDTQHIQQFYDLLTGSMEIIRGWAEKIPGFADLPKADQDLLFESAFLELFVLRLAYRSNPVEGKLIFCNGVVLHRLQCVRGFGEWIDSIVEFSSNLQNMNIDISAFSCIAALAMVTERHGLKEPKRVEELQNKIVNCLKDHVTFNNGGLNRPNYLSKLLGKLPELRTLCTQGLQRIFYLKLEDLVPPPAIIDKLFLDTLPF

For `OCC(F)(F)C(F)(F)C(F)(F)C(F)(F)C(F)(F)C(F)(F)C(F)(F)C(F)(F)C(F)(F)C(F)(F)C(F)(F)F`, the call in assay [1], in assay [2], in assay [3], in [4], in [5] and in assay [6] was inactive. Further, the compound was classed as inactive in assay [7], in assay [8], in assay [10], in [11], in assay [12] and in assay [13]. Further, the result in assay [14], in assay [15], in assay [16] and in assay [17] was inactive. Moreover, the concentration at half-maximal activity (AC50) in assay [9] is 55.4 µM (active).
For the compound `O=S(=O)(O)c1ccc2cc(O)ccc2c1`, the compound was classed as inactive in assay [1], in assay [2], in [3], in assay [4], in assay [5] and in assay [7]. The compound was classed as inactive in [8], in [9], in [10], in assay [11] and in assay [16].
Turning to `C[N+](C)(CCCNS(=O)(=O)CCC(F)(F)C(F)(F)C(F)(F)C(F)(F)C(F)(F)C(F)(F)F)CC(=O)[O-]`, the call in [1], in [2], in [3], in [18], in assay [4] and in assay [5] was inactive. Also, the result in assay [6], in assay [7], in assay [8], in assay [11], in assay [16] and in assay [17] was inactive. Further, the AC50 in assay [9] was 0.00659 µM (active).
Turning to `CCC1CO1` (stereo not given), the compound was called inactive in assay [1], in assay [2], in assay [18], in assay [4], in assay [5] and in [6]. In addition, the compound was classed as inactive in assay [7], in assay [8], in assay [9], in [10], in assay [11] and in [16]. Moreover, the outcome in assay [17] was inactive.
Regarding `Clc1ccc2c(Cl)ccnc2c1`, the outcome in [1], in assay [2], in assay [3], in assay [4], in [5] and in [6] was inactive. In addition, the result in assay [7], in assay [8], in [10], in assay [11] and in [17] was inactive. In assay [9], the AC50 is 3.21 µM (active).
As for `O=C(NO)c1ccccc1`, the outcome in [1], in assay [2], in assay [3], in assay [4], in [5] and in assay [6] was inactive. Also, the call in assay [7], in assay [9], in assay [10], in assay [12], in assay [13] and in assay [14] was inactive. Moreover, the result in assay [15] was inactive. Also, the AC50 in assay [8] is 22 µM (active) [middle of 4 runs]; in assay [9], 16.2 µM (active) and 18.5 µM (active); in [11], 35.3 µM (active) [middle of 4 runs].
Take `CC[N+](CC)(CC)Cc1ccccc1`: the outcome in assay [1], in assay [2], in assay [3], in [4], in [5] and in assay [6] was inactive. The outcome in [7], in assay [8], in assay [9], in assay [10], in assay [11] and in assay [12] was inactive. Further, the outcome in [13], in assay [14], in assay [15] and in assay [17] was inactive.
`O=P(O)(O)CCC(F)(F)C(F)(F)C(F)(F)C(F)(F)C(F)(F)C(F)(F)F`: the call in [1], in assay [2], in assay [3], in assay [4], in [5] and in [7] was inactive. Also, the result in [8], in assay [9], in assay [10], in assay [11], in assay [12] and in assay [13] was inactive. Moreover, the outcome in assay [14], in [15], in [16] and in assay [17] was inactive. In assay [15], the AC50 is 447 nM (active).
